Molecules are shown by their SMILES. The campaign covered roughly 370,000 compounds. About 2,000 (0.54%) were called active. The sample holds actives, similar compounds and a random draw of the others, so the mix is not that of the screen. Values without a mark were called inactive. No stated cut-off is given here; in the data, active means inhibition above about 30%; inactive means the rest.

The subject of this experiment is Crimean-Congo hemorrhagic fever virus L polyprotein viral ovarian tumor (vOTU) protease domain. The experiment can be described thus: CCHFV vOTU protease inhibitors, primary screen, biochemical, Pep-AMC substrate, fluorescence (AID 651958). Further: 0% = vehicle wells with enzyme and 100% = no enzyme wells. As to conditions: at 11.5 µM, active compounds read high.
On to `COc1ccccc1NC1=NC(c2ccc(Cl)cc2)N=C(N)N1` (configuration not stated), for which the inhibition is 2.38%.
The result for `CCCS(=O)(=O)NC(=O)C1(C)CCCN(C(=O)c2cccs2)C1` (configuration not stated) reads 4.76%.
The result for `COc1ccc2c(c1)c(=Cc1ccc(N(C)C)cc1)c1cc(-c3ccccc3)[n+](C)n12` reads 55.6% (active).
The result for `CN(CC1CCCO1)S(=O)(=O)c1ccc(C(=O)Nc2ccc(F)cc2)cc1` (configuration not stated) reads 5.87%; that for `CCOc1cc(NC(=O)c2ccccc2C(=O)O)c(OCC)cc1NC(=O)c1ccccc1F`, 35.5% (active).
For `CSCC(=O)N1CCCC(C(=O)c2cc(F)ccc2F)C1` (configuration not stated), the inhibition is -7.31%.
The result for `Cc1ccc2c(c1)C(c1ccccc1)N(C(=O)c1ccc(S(=O)(=O)N3CCOCC3)cc1)CC(=O)N2` (configuration not stated) reads -6.16%; that for `COCCCNS(=O)(=O)c1cccc(S(=O)(=O)c2cccc(S(=O)(=O)NCCCOC)c2)c1`, -10.2%.
Take `Oc1c(Cl)cc(Cl)c(Cl)c1Cc1c(O)c(Cl)cc(Cl)c1Cl`: the inhibition was 39% (active).
The result for `CC(=O)c1c(N)n(C)c(=O)n(C)c1=O` reads 5.25%; that for `O=C(Nc1cc(S(=O)(=O)N2CCOCC2)ccc1N1CCOCC1)c1c(F)cccc1Cl`, 8.3%; that for `COC(=O)c1cc(C(=O)OCC(=O)Nc2cc(C)on2)cc([N+](=O)[O-])c1`, 4.92%.
The result for `CC(C)(C)n1nnnc1C(c1ccccc1F)N1CCN(C(=O)c2ccco2)CC1` (configuration not stated) reads 9.18%.
Consider `CCN(CC(=O)Nc1c(F)cccc1F)C(=O)c1ccc(-c2ccccc2)cc1`, for which the inhibition is -7.05%.
Consider `CC(=O)NS(=O)(=O)c1ccccc1`, for which the inhibition is -12.3%.
On to `CN1CCN(C(=O)C2=C[C@H](c3ccc4c(c3)OCO4)C[C@H](OCc3ccc(CO)cc3)O2)CC1`, for which the inhibition was -2.44%.
Consider `CCOC(=O)C1C(c2ccc(O)cc2)NC(=O)NC1(O)C(F)(F)F` (configuration not stated), for which the inhibition was -18.4%.
With `Cc1ccc(C)c(NC(=O)c2cc(-c3cc(C)cc(C)c3O)n[nH]2)c1`, the inhibition is -1.49%.
As for `CCOC(=O)N(C)c1c(CC)nc2c(OCc3ccccc3C(=O)OC)cccn12`, the inhibition was 15.9%.
The result for `CCCCN(CC(=O)Nc1cccc(S(=O)(=O)N2CCCC2)c1)Cc1nc2ccccc2c(=O)[nH]1` reads 3.14%.
Regarding `CC(NC(=O)CN1CCN(Cc2ccc(Cl)cc2)C1=O)c1ccc2c(c1)OCCO2` (configuration not stated), the inhibition was 11.5%.
For `Cc1cc(=O)[nH]c(SCC(=O)Nc2ccc(Cl)cc2C)n1` the value was -2.3%; for `Cc1ccc(NS(=O)(=O)c2ccc(N/N=C/c3ccccc3OCC(=O)O)c([N+](=O)[O-])c2)c(C)c1`, 49.3% (active).
The result for `CCCNC(=S)N1CCC(NC(=O)C23CC4CC(CC(C4)C2)C3)CC1` reads -4.34%.
As for `Cc1ccc(O)c(NC(=O)c2cc(-c3ccco3)on2)c1`, the inhibition was -0.2%.
The result for `Cc1ccc(-c2ccc(/C=C(\C#N)C(N)=S)o2)c([N+](=O)[O-])c1` reads 16.7%.
The result for `CN1CCc2c(sc3c2c(NCc2ccco2)nc2nnnn23)C1` reads -25.3%.
The result for `CCn1nnnc1SCC(=O)Nc1ccc(N(C)C)cc1` reads 30.6% (active); that for `COc1ccc(C2c3[nH]c4ccccc4c3C[C@H]3C(=O)N(CC(C)C)CC(=O)N23)c(OC)c1` (some centres not stated), -0.95%.
`Cc1ccnc(NS(=O)(=O)c2ccc(NC(=O)c3ccc(S(=O)(=O)N(C)C)cc3)cc2)n1`: the inhibition was -12.8%.
Take `CC(C)c1ccc(NC(=O)COC(=O)c2ccc(CN3CCCC3=O)cc2)cc1`: the inhibition was 3.69%.
`O=C(O)Cc1csc(NC(=O)CSc2nnnn2-c2ccc(O)cc2)n1`: the inhibition is -4.88%.
The result for `COC(=O)[C@]12C[C@H](CC(=O)NCc3ccc(C)o3)C(=O)N(CCC3=CCCCC3)C1=C[C@H](C(C)(C)C)O[C@@H]2C` reads 29.6% (active); that for `Cc1ccccc1-n1c(SCC(=O)Nc2cccc3ccccc23)nc(O)cc1=O`, 32.7% (active); that for `CSc1ncc(C(=O)Nc2ccc(C)cc2C)c(C)n1`, -3.39%.
Consider `COc1ccc(C(=O)N2CCN(c3ccc(C(C)=O)cc3F)CC2)cc1S(=O)(=O)NC1CC1`, for which the inhibition was 12.2%.
For `CCCCC[C@@H]1C=C(C(=O)O)[C@H](c2ccc(C#N)cc2)N1S(=O)(=O)c1ccc(C)cc1`, the inhibition is 16.8%.
Turning to `Cc1noc(C)c1C(=O)OCC(=O)N1CCN(S(=O)(=O)c2ccc3ccccc3c2)CC1`, the inhibition is 4.27%.
As for `O=C(N/N=C/c1ccc(O)c(O)c1)C1c2ccccc2Oc2ccccc21`, the inhibition is 4.82%.
The result for `O=S(=O)(c1ccc(Sc2nnc3ccccn23)nc1)N1CCOCC1` reads -14.3%; that for `O=C(N[C@@H]1C/C=C\C[C@@H](CC(=O)N(CCO)Cc2ccccc2)C(=O)N[C@H](Cc2ccccc2)COC1=O)OCC1c2ccccc2-c2ccccc21`, 0.7%; that for `CC1=C2C(=O)C3C(CC=C4CC(OC5OC(O)C(O)C(O)C5CO)CCC43C)C2CCC12OC1CC(C)CNC1C2C` (configuration not stated), -3.46%.
The result for `CCCc1ccc(C(O)c2ncc(-c3cccc(OC)c3)[nH]2)cc1` (configuration not stated) reads 23.9%; that for `COc1ccccc1C1C(C#N)=C(N)Oc2c1c(-c1ccccc1)nn2-c1ccccc1` (configuration not stated), 31% (active).
`Cc1noc(C)c1S(=O)(=O)Nc1ccc(C(=O)O)cc1`: the inhibition is 7.91%.
On to `CC(C)[C@H](NC(=O)N1c2ccccc2NC(=O)[C@@H]1C(C)C)C(=O)N[C@H](C(=O)O)c1ccccc1`, for which the inhibition was -2.64%.
Take `CC(C)(C)c1ccc(S(=O)(=O)NCC2CCN(C(=O)C(=O)c3cc4ccccc4o3)CC2)cc1`: the inhibition was 41.9% (active).
The result for `CCN(N=Nc1nonc1OC)c1nonc1OC` reads -2.47%.
With `CCc1ccc2c(c1)NC(=O)C2(C)Cc1ccc(OC(F)(F)F)cc1` (configuration not stated), the inhibition is 31.4% (active).
With `Cc1ccc(S(=O)(=O)N(c2cccc(C)c2)C2CCS(=O)(=O)C2)cc1` (configuration not stated), the inhibition was 4.15%.
In the case of `O=C(Nc1cccc(S(=O)(=O)N2CCCC2)c1)c1cncc(Br)c1`, the inhibition is 6.4%.
Regarding `O=S(=O)(Nc1ccc2[nH]ncc2c1)c1ccccc1Cl`, the inhibition was -2.37%.
Regarding `CCCCNC(=O)C1CCC(=O)N1CCc1ccccc1` (configuration not stated), the inhibition was 0.15%.
For `CCOC(=O)NN1C(=O)c2ccccc2NC1c1ccccc1O` (configuration not stated) the value was -25.4%.
For `Cc1ccc(C(=O)CN2C(=O)NC3(CCc4ccccc43)C2=O)c(C)c1` (configuration not stated) the value was -4.9%.
For the compound `COC(=O)Cc1ccc(OC2(C)CCN(Cc3ccc4c(c3)OCCO4)C2)cc1` (configuration not stated), the inhibition was 0.88%.
The result for `CC(=O)N1CCN(c2ccc(NCc3ccc(C(C)C)cc3)cc2)CC1` reads 34.2% (active).

Broadly, the inhibition is the drop in the measured response relative to a control, in per cent.

For the origin of these results see PubChem BioAssay AID651958 (The Scripps Research Institute Molecular Screening Center, 2012).
